Data published in PubChem BioAssay AID2783 (National Center for Advancing Translational Sciences (NCATS), 2010).
Results filed as inconclusive are left out. Unmarked numbers belong to inactive results. Calls come from the whole dose curve; as a rule, active = well fitted inhibition curve with a large enough effect in the polarisation, with a control signal flat (not every such curve was filed as active); inconclusive = small, poorly fitted or top-dose-only effect, or effect the other way, or a change in a side signal; inactive = no such curve, though single readings can be large or run the other way; the % refers to the polarisation.
% is set by controls: 0 for no effect and ±100 for the full control effect.

These compounds were tested against Menin (Homo sapiens) (UniProt O00255) (assay: Confirmation of Inhibitors Targeting the Menin-MLL Interaction in MLL Related Leukemias: Competition With Fluorescein Labeled MLL-derived Peptide). Details: Fluorescence polarization, fluorescein-MLL peptide displacement from menin; series mostly up to 100 µM; activity change, negative = inhibition: at the top concentration.
Sequence of Menin (Homo sapiens) (O00255 whole entry, looked up): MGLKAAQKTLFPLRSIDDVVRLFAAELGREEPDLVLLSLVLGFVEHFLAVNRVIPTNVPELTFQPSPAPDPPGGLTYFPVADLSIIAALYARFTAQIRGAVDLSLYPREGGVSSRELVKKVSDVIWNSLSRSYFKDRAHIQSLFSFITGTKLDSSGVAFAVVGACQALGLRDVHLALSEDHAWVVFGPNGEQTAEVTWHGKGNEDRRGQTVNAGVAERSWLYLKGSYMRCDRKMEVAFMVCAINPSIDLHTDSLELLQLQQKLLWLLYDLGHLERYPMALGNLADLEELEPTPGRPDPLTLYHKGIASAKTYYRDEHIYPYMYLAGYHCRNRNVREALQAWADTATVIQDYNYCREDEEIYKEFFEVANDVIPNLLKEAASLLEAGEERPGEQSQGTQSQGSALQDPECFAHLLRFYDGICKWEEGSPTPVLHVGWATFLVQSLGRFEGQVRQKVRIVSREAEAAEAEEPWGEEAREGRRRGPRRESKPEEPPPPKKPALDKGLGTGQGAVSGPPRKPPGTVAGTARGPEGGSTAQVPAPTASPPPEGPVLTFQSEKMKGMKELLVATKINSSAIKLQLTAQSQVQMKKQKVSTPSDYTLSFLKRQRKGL
Excerpt: qHTS Assay for Inhibitors Targeting the Menin-MLL Interaction in MLL Related Leukemias
NIH Chemical Genomics Center [NCGC]
NIH Molecular Libraries Probe Centers Network [MLPCN]
Assay Submitter (PI): Jolanta Grembecka, Tomasz Cierpicki, University of Virginia
Translocations of the MLL (Mixed Lineage Leukemia) gene are frequently found in human leukemias affecting both children and adults. Fusion of MLL to one of more than 60 genes results in generation of oncogenic proteins upregulating Hox genes, which are vital to blood cell development. Patients harboring fusion of the MLL gene suffer from aggressive leukemias and respond poorly to available therapies. All of the oncogenic fusion proteins have a preserved N-terminal fragment of MLL that has been identified to interact with menin. It has been recently discovered that association with menin is critical to the leukemogenic activity of the MLL fusion oncoproteins. Selective targeting of the menin-MLL interaction could provide an attractive therapeutic approach to develop novel drugs for MLL-related leukemias. Small molecules blocking the menin-MLL interaction should reverse the oncogenic potential of MLL fusion proteins.
We have developed and optimized a fluorescence polarization-based assay for the identification of Menin-MLL inhibitors. The assay was run employing two different MLL-derived peptides. The present assay uses a 12 amino acid peptide labeled with fluorescein at its N-terminus. This peptide consists of the menin high affinity binding motif from MLL and is potently bound by menin. Another peptide with a mutated sequence, labeled with Texas Red, was used in parallel as a less stringent screen for inhibitors.
The present assay was run to confirm the activity of hits from the primary screen.
The Menin protein, the MLL-wild type (w.t.) derived peptide (N-terminal 12 amino acids), the MLL-derived peptide labeled with Texas Red and the MLL-w.t. peptide labeled with Fluorescein were kindly supplied by laboratory of Dr. Jolanta Grembecka, University of Virginia. All protein and peptide solutions were stored in single use aliquots at -80C. The Eu3+ Cyrptate-conjugated mouse monoclonal antibody anti-6 Histidine (Eu3+-AB) and the Streptavidin-XL665 conjugate (XL665) were purchased from Cisbio International (Bedford, MA). All antibody and XL665 conjugate solution stocks were stored in single use aliquots at -20C. The Buffer components for all assays were purchased from Sigma-Aldrich (St. Louis, MO) and Invitrogen (Carlsbad, CA).
1. FP reaction buffer: 50 mM Tris-HCl pH 7.5, 50 mM NaCl, 1mM DTT.
Before use, 0.05% BSA is added.
2. Menin protein, MLL-w.t. labeled with fluorescein, MLL-mutant peptide labeled with texas red.
Stored in singe use aliquots at -80C.
3. MLL-w.t. unlabeled peptide as positive control: 10 uM final in FP buffer.
1. Prepare Menin at 200 nM, MLL-w.t.-fluorescein at 25 nM, and MLL-mutant-texas red at 50 nM mixture in FP buffer.
2. Prepare Menin at 200 nM, MLL-w.t.-fluorescein at 25 nM, MLL-mutant-texas red at 50 nM, and 10 uM MLL-w.t. unlabeled mixture in FP buffer.
3. Prepare MLL-w.t.-fluorescein at 25 nM and MLL-mutant-texas red at 50 nM mixture in FP buffer.
3. Dispense 4 ul per well of reagent in step 1 in columns 2, 4 - 48 in a black 1536 well plate, dispense 4 ul per well of reagents from steps 2 and 3 in columns 1 and 3 respectively. Incubate plate at ambient for 15 minutes.
4. Transfer 23 nl per well of compound to plate and incubate at ambient for 1 hr.
5. Read fluorescence polarization for each label using the PerkinElmer Envision.
Envision protocol for fluorescein: FITC FP Dual Enh Mirror, Excitation filter 480, Emission filter (1) P-pol 535, Emission filter (2) S-pol 535
Envision protocol for texas red: FP Dual Enh Mirror, Excitation filter 555, Emission filter (1) P-pol 632, Emission filter (2) S-pol 632
With `O=C1NC(=O)C(=Cc2ccc3ccccc3c2)C(=O)N1` the “activity change, negative = inhibition” value was -8.04% [at 288 µM]. In the case of `C[C@@H]1CC[C@@]2(NC1)O[C@H]1C[C@H]3[C@@H]4CC=C5C[C@@H](O)CC[C@]5(C)[C@H]4CC[C@]3(C)[C@H]1[C@@H]2C`, the “activity change, negative = inhibition” value is reported as -4.43%. `O=C(O)CN1C(=O)CN=C(c2ccccn2)c2cc(Cl)ccc21` was tested, and the “activity change, negative = inhibition” value was 0.244% [at 288 µM]. `COc1cc(/C=N/n2cnnc2)ccc1OC(=O)N(C)C` was tested, and the “activity change, negative = inhibition” value was -5.61% [at 288 µM]. For `O=c1oc2ccccc2c(O)c1C(c1ccccn1)c1c(O)c2ccccc2oc1=O`, the “activity change, negative = inhibition” value was -5.18%. `CCOC(=O)Cc1csc(NC(=O)c2c(O)c3ccccc3n(CCC(C)C)c2=O)n1` was tested, and the “activity change, negative = inhibition” value was -5.01%. For `CCCCCn1c(=O)c(C(=O)Nc2nc(CC(=O)OCC)cs2)c(O)c2ccccc21`, the “activity change, negative = inhibition” value was -14.2%. With `C[N+](C)(C)CC#CCN1CCCC1=O` the “activity change, negative = inhibition” value was -1.22% [at 288 µM]. With `CCOP(=O)(OCC)C(NC(=O)c1ccccc1C)C(Cl)(Cl)Cl` (stereo not given) the “activity change, negative = inhibition” value was 3.33% [at 288 µM]. `CC[C@]12C=CCN3CC[C@@]4(c5ccc(OC)cc5N(C)[C@H]4[C@@](O)(C(=O)OC)[C@@H]1OC(C)=O)C32` (stereo not given in full) was tested, and the “activity change, negative = inhibition” value was -14.9%. `O=C(Nc1ccc2ccccc2c1)c1nn(C23CC4CC(CC(C4)C2)C3)cc1Br` was tested, and the “activity change, negative = inhibition” value was -12.5%. `COc1ccc(C(O)P(=O)(Oc2ccccc2)Oc2ccccc2)cc1` (stereo not given) was tested, and the “activity change, negative = inhibition” value was -6.17% [at 288 µM]. `CCCCn1c(=O)c(C(=O)Nc2ccsc2C(=O)OC)c(O)c2ccccc21` was tested, and the “activity change, negative = inhibition” value was 5.42%. `Cc1cc(C(=O)NP(=O)(N2CCOCC2)N2CCOCC2)c(C)n1C1CC1` was tested, and the “activity change, negative = inhibition” value was -16%. With `OC12C3C4CC5C6C4C1C6C(C53)N2CCc1cccc(F)c1` (stereo not given) the “activity change, negative = inhibition” value was -3.88%.
